Source: PubChem BioAssay (National Center for Advancing Translational Sciences (NCATS))
Most compounds without a hit are left out; they make up all but 19% or so of the library.
Giardia killer = Giardia lamblia killing | Giardia lamblia trophozoite viability | activity change, % at 7.66 µM, hits read low | actives 0.15% (n = 340,000) | AID 540267; in the data active = activity change below about -80%; inconclusive = between about -30% and that limit;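 note: parasites exposed to compound for two days anaerobically before the ATP read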
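Trophozoites 100 cells/well + cpd; 48 hrs, 37 deg C, anaerobic. ATPLite 1-Step added, 15-30 min RT, luminescence read (ATP-based viability).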
DT40 TDP1 CPT = growth inhibition of DT40 Tdp1-/-;hTDP1 cells with camptothecin (screen for TDP1 inhibitors). Potency, µM (doses to about 46.2 µM), without a hit: at the highest dose activity change, negative = growth inhibition, most hits filed as inhibitors. actives 12% (n = 420,000). chicken DT40 Tdp1-/-;hTDP1 cells + 20 nM CPT, ATP luminescence, 48 h. AID 686979; note: potency is the fitted concentration of half-maximal effect; nearly all actives have a fitted effect of over 55% in size
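Cell growth measured by CellTiter-Glo luminescence after a minimum 48 h, 37 C compound exposure with 20 nM CPT in Tdp1-knockout DT40 cells stably expressing hTDP1, seeded 400/well; qHTS titration format.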
ELG1 repair inh = inhibitors of ELG1-dependent DNA repair in HEK293T cells; HEK293T ELG1-luciferase reporter, luminescence, 16 h; DNA damage induced by 5-fluorouridine; AID 504467; Potency, µM (doses to about 46.1 µM), without a hit: top-dose activity change, negative = inhibition, actives largely listed as inhibitors; actives 2.3% (n = 330,000); note: potency is the fitted concentration of half-maximal effect; nearly all actives have a fitted effect of over 55% in size
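Reporter activity after DNA damage by 5-fluorouridine is monitored. Compound-treated cells incubate 16 hr at 37 °C, then ONE-Glo is added for 30 min before luminescence reading.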
TDP1 inh = TDP1 (human) enzyme inhibition; recombinant TDP1, AlphaScreen DNA substrate cleavage; Potency, µM (series often up to 130 µM), for the others: at the highest dose activity change, negative = inhibition, hits mostly inhibitors; actives 0.28% (n = 350,000); note: potency is the fitted concentration of half-maximal effect; nearly all actives have a fitted effect of over 40% in size
Target sequence (Q9NUW8 whole entry, looked up): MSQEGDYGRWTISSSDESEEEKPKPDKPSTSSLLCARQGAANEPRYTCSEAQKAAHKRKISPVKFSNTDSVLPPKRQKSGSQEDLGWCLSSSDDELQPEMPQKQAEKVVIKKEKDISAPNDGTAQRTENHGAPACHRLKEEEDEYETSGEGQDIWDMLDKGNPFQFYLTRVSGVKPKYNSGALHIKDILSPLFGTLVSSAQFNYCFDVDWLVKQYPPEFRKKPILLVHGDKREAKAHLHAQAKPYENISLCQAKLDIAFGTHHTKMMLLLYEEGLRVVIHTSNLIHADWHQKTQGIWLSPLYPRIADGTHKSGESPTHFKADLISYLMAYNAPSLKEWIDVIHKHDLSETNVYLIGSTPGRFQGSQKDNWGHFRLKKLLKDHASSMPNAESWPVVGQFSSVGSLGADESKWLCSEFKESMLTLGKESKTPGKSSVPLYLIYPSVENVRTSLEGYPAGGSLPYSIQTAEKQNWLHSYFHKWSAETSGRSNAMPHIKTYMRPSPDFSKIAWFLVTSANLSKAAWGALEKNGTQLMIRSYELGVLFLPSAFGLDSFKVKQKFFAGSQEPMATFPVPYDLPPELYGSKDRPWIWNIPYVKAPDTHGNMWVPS
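Recombinant E. coli-expressed Tdp1 (1 nM) preincubated with compound 15 min at RT, then 5'-biotin/3'-phosphotyrosine-FITC DNA substrate (15 nM) added for 5 min. AlphaScreen beads (10 ug/ml) added, 10 min RT; tyrosine-FITC cleavage read as signal loss.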
IL-1B inflam inh = inflammasome signaling inhibition, IL-1 beta readout | THP-1 LPS/ATP IL-1B secretion, AlphaLISA, 16 h; stronger effect = lower value | actives 4.7% (n = 360,000) | activity change, % at 57.5 µM; in the data active = activity change below about -50%; inconclusive = mostly about -30% to -49%
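THP-1 cells pretreated 1 hr with compounds (up to 57.5 uM final), then stimulated with LPS (250 ng/mL final) plus ATP (1.25 mM final); secreted IL-1B measured by AlphaLISA after 16 hr, decreased signal indicating inhibition.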
TDP1 cell noCPT = qHTS for Inhibitors of human tyrosyl-DNA phosphodiesterase 1 (TDP1): qHTS in cells in absence of CPT. DT40 Tdp1-/- hTDP1 cells, no CPT, ATP luminescence, 48 h. Potency, µM (top dose mostly 46.2 µM), inactives show at the top dose activity change, negative = growth inhibition, hits mostly inhibitors. actives 15% (n = 420,000); note: potency is the fitted concentration of half-maximal effect; nearly all actives have a fitted effect of over 55% in size
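No-CPT arm: Tdp1-/-;hTDP1 DT40 cells (400/well) plus compounds, incubated ≥48 hr at 37 °C. Readout CellTiter-Glo luminescence.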
Numbers without * were called inactive; ? = inconclusive; · = no result given; [ ] = remark or other dose. Unless noted, calls come from the whole dose curve; as a rule, active = well fitted curve in the direction sought with a large enough effect; inconclusive = small, poorly fitted or top-dose-only effect, or another doubt; inactive = no such curve, though single readings can be large; an effect the other way counts as inactive or inconclusive. % is set by controls: 0 for no effect and ±100 for the full control effect.

SMILES	Giardia killer	DT40 TDP1 CPT	ELG1 repair inh	TDP1 inh	IL-1B inflam inh	TDP1 cell noCPT
Cc1nc(/C(N)=N/OC(=O)c2c(-c3ccccc3Cl)noc2C)cs1	-12	-26%	?	·	-89*	?
O=C(Nc1cccc2ncccc12)c1cccnc1	-3	-11%	10%	0%	28	-22%
COc1cccc(-n2ccnc2SCC(=O)Nc2nc3ccc(C)cc3s2)c1	·	-8%	·	3%	·	-18%
Cc1cc(C)c(C)c(S(=O)(=O)NCc2ccc(C(=O)N3CCOCC3)cc2)c1C	11	2%	6%	6%	8	-29%
CCCCNc1sc(S(=O)(=O)CCC)nc1S(=O)(=O)c1ccc(C)cc1	·	?	·	5%	·	21µM*
CC1CCC(NC(=O)CN2C(=O)COc3ccc(S(=O)(=O)N4CCCC4)cc32)CC1 (centres undefined)	·	·	?	-1%	·	·
CCOC(=O)[C@H]1[C@H]2COc3ccc(C)cc3[C@@H]2N2C(=O)[C@@H](C)NC(=O)[C@@]12C	-10	-4%	15%	0%	16	2%
O=[N+]([O-])c1ccccc1S(=O)(=O)NC1CCCCCCC1	-11	-22%	-11%	·	4	16µM*
Cc1ccc(C(=O)/C=C/C(=O)O)cc1	5	?	1%	3%	-6	26µM*
Cc1ccc(N2CCN(C(=O)Nc3cccc([N+](=O)[O-])c3)CC2C)cc1 (centres undefined)	-3	-8%	?	-3%	-71*	?
COc1ccc(-n2c(C)c3c(C)nnc(C)c3c2C)cc1OC	·	16µM*	·	·	23	15µM*
CCOC(=O)COc1ccc2c(C#N)c3ccccn3c2c1	-20	-15%	-3%	8%	16	4%
CCNC(=S)/N=C(\N)Nc1nc(C)c2cc(C)ccc2n1	1	?	?	·	-91*	?
CCN(CC)C(=O)c1nn(-c2ccccc2)c2c1C1CCC2(C)C1(C)C (centres undefined)	-8	23µM*	-15%	5%	?	16µM*
Cn1c(=O)c(C(=O)NCCO)c(O)c2ccccc21	20	?	9%	9%	-12	?
CC(=NN1CC(=O)NC1=O)c1ccc([N+](=O)[O-])o1	?	?	·	·	9	16µM*
Cc1ccccc1C1(CC(=O)N2CCCC(C)C2)CC(=O)N(Cc2cccnc2)C1=O (centres undefined)	·	19%[9.04 µM]	·	·	·	-28%
COc1ccc(CCNC(=O)C(=O)NCC2OCCN2S(=O)(=O)c2ccc(Br)cc2)cc1 (centres undefined)	3	-4%	?	8%	0	0%
O=C(Nc1ccccc1)c1ccc(NCCc2ccccc2)c([N+](=O)[O-])c1	-11	6%	?	2%	0	-2%
Cc1cc(=O)oc2c(C)c(OCC(=O)N3CCN(c4cccc(Cl)c4)CC3)ccc12	?	21µM*	?	1%	-23	23µM*
O=C(NC1CCCCC1)C(c1ccccn1)N(C(=O)c1csnn1)c1ccccc1F (centres undefined)	12	-16%	6%	10%	23	-15%
COc1cc(NCCCn2cnc3c(OCc4ccccc4)ncnc32)cc(OC)c1OC	-1	?	·	·	-4	?
CCCCNc1nc(=S)n(-c2ccccc2)c(C)c1C(C)=O	-9	16µM*	13%	5%	-91*	23µM*
CCOc1cccc2sc(NC(=O)c3ccc(S(=O)(=O)N4CCCc5ccccc54)cc3)nc12	·	-17%	·	-5%	·	-29%
Cc1cccc(CNC(=O)C2CCN(c3nnc(-n4c(C)ccc4C)s3)CC2)c1	·	?	·	8%	·	16µM*
SMILES	Giardia killer	DT40 TDP1 CPT	ELG1 repair inh	TDP1 inh	IL-1B inflam inh	TDP1 cell noCPT
CCN(CC)c1ccc(C(=O)N2CCC(c3ccncc3)CC2)cc1	·	21µM*	·	0%	·	3.3µM*
O=S1(=O)N[C@H](c2ccccc2)C[C@H](c2ccc(C(F)(F)F)cc2)O1	-10	15µM*	1%	·	-7	?
CCCn1c(C)nc2c(NCCN3CCCC3)nc(C)nc21	·	·	·	3%	·	·
CC1CCN(S(=O)(=O)c2ccc(C(=O)OC(C)C(=O)NC3CCCCC3C)cc2)CC1 (centres undefined)	0	0%	3%	-19%	-1	?
COC(=O)C1=C[C@@H](C(=O)OC)C2C3=C(C(=O)[C@@]2(C)NC(=O)c2ccccc2)[C@H](C)n2c(=O)n(-c4ccccc4)c(=O)n2[C@@H]3C1 (some centres undefined)	-13	·	·	9%	·	·
CC(C)(C)OC(=O)N1CCC(c2c(C(=O)NC3CCN(Cc4ccccc4)CC3)cnn2-c2ccc(F)cc2F)CC1	·	12µM*	·	4%	·	8.2µM*
O=C1CCCC2=C1C(c1ccncc1)c1c(nc(SCc3ccccc3)[nH]c1=O)N2 (centres undefined)	-13	-4%	-5%	4%	-52*	-16%
Nc1nc(=S)[nH]c2n[nH]nc12	·	4.5µM*	·	·	·	3.5µM*
O=C(CN(C1CCCCC1)S(=O)(=O)c1ccc(F)cc1)NCC1CCCO1 (centres undefined)	-84*	8.2µM*	·	·	-106*	7.3µM*
COc1cc2c(cc1OC)C(COc1ccc(F)cc1)N(C(=O)C(C)C)CC2 (centres undefined)	·	?	·	8%	·	?
O=C(Nc1ccccc1)c1cc(C2CCCCN2C(=O)CCc2ccccc2)on1 (centres undefined)	·	?	·	·	9	-26%
CC(C)(C)C1COc2ccccc2N1C(=O)c1cccc(Cl)c1 (centres undefined)	29	?	-8%	·	8	23µM*
